Data on 40 molecules can be found in PubChem BioAssay (NCATS).

Structures are written as SMILES. Records with an inconclusive call do not appear. Activity calls are given as the source filed them. Calls come from the whole dose curve; as a rule, active = well fitted cell-killing curve with a large enough effect; inconclusive = small, poorly fitted or top-dose-only effect; inactive = flat fitted curve, though single readings scatter.

The test is described as follows: Cellular viability qHTS for adrenocortical cancer (ACC) cell line NCI-H295R (AID 1963990). Note: nearly all actives have a fitted effect of over 60% in size. Particulars: CellTiter-Glo ATP luminescence, 48 h; series mostly up to 46.1 µM; activity change, negative = viability loss: at the top concentration. The text has this: PI: Naris Nilubol, MD Surgical Oncology Program, National Cancer Institute (NCI) National Institute of Health (NIH), Bethesda, Maryland Adrenocortical cancer (ACC) is a rare malignancy with poor survival outcomes and few treatment options. Currently, mitotane is the only FDA-approved therapy for ACC. Although adjuvant radiation therapy is rarely utilized, it has the potential to improve survival in select cases. Through a quantitative high-throughput drug screen (qHTS), we identified auranofin (AF), a thioredoxin reductase (TXNRD) inhibitor, as a promising candidate drug. This study aims to evaluate whether AF can enhance the efficacy of radiation therapy in the treatment of ACC. Two human ACC cell lines, SW-13 and NCI-H295R, were screened using the National Center for Advancing Translational Sciences (NCATS) Pharmaceutical Collection (NPC) and the Mechanism Interrogation PlatE (MIPE) library (~4,991 compounds). CellTiter-Glo (Cat # G7570, Promega, Madison, WI) was utilized to measure cell viability. Described herein are the results of the corresponding viability assay.
PROTOCOL TABLE (as described by Inglese J, Shamu CE and Guy RK. 2007) SEQUENCE No. (e.g., 1, 2, 3, etc.); […] (e.g., Cells, Incubation, Reagent, etc.); VALUE; DESCRIPTION. 1; Cells; 5 uL; white, solid-bottom, 1536-well tissue-culture treated plates. 2; Time; overnight culture at 37C with 5% CO2. 3; Compounds and control; 23 nL; Kalypsis pin tool (Wako USA) equipped with a 1536-well pin head to transfer to the assay plates. 4; Time; 48 hours; 37C with 5% CO2. 5; Reagent; 4 uL; CellTiter-Glo luminescent substrate mix. 6; Time; 20 min at room temperature. 7; Detection; Luminescence; ViewLux plate reader NOTES (numbers refer to Sequence numbers above) 1. NCI-H295R cells were harvested from a T175 flask and resuspended in ITS-supplemented DMEM serum-free medium at a concentration of 300 000 cells/mL. Then 5 uL of resuspended cells were dispensed into each well of white, solid-bottom, 1536-well tissue-culture-treated plates using a multidrop combi dispenser. The plates were covered with stainless steel gasket lids. 2-3. The plates were cultured overnight at 37C with 5% CO2. Twenty-three nL of compounds (eight selected concentrations from the NPC / MIPE) or positive control (10 mM stock of bortezomib) in DMSO was transferred to each well of the assay plate using a pin tool (Kalypsys, San Diego, CA, USA). The final concentration of the compounds in the 5 uL assay volume ranged from 0.5 nM to 46 uM. 4-6. After 48 hours of incubation at 37C and 5% CO2, 4 uL of CellTilter-Glo luminescent substrate mix (Promega, Madison, WI, USA) was added to each well. Then the plates were incubated for 20 minutes at room temperature. 7. After incubation, luminescence was measured using a ViewLux plate reader (PerkinElmer, Waltham, MA, USA) with a clear filter was used to measure the number of metabolically competent cells. To determine compound activity in the qHTS assay, the titration-response data for each sample was plotted and modeled by a four-parameter logistic fit yielding IC50 and efficacy (maximal response) values. Raw plate reads for each titration point were normalized relative to positive control ([…], 100% inhibition) and DMSO-only wells (basal, 0%). REFERENCES: Inglese J, Shamu CE and Guy RK, Reporting data from high throughput screening of small molecule libraries, Nature Chemical Biology, 2007, 3(8): 438-441. doi.org/10.1038/nchembio0807-438.
`CCc1cccc(N(C)C(N)=Nc2cccc3ccccc23)c1`: the Potency is 20.6 µM (active).

As for `Cc1ccc(NC(=O)c2ccc(CN3CCN(C)CC3)cc2)cc1Nc1nccc(-c2cccnc2)n1`, the Potency is 25.1 µM (active). On to `CCCCOC(=O)c1ccc(N)cc1`, for which the “activity change, negative = viability loss” value is -16.9% (inactive).

Take `N#Cc1ccc(Oc2ccc3c(c2)COB3O)cc1`: the “activity change, negative = viability loss” value was -8.51% (inactive).

Consider `C/C=C(/C(=C/C)c1ccc(OC(C)=O)cc1)c1ccc(OC(C)=O)cc1`, for which the Potency was 23.1 µM (active). Same read-out and setting: the figure for `O=C1NCN(c2ccccc2)C12CCN(CCCC(c1ccc(F)cc1)c1ccc(F)cc1)CC2` is 3.26 µM (active).

As for `CCCCCCOc1ccccc1C(N)=O`, the “activity change, negative = viability loss” value was -22.3% (inactive).

Consider `O=C(O)c1c(O)c(-c2ccccc2)nc2ccccc12`, for which the “activity change, negative = viability loss” value is -12.2% (inactive).

For the molecule `CC1(COc2ccc(CC3SC(=O)NC3=O)cc2)CCCCC1` (stereo not given), the Potency is 16.4 µM (active). The same measure, in the same setting: the result for `NCCNc1cccc2ccccc12` reads 20.6 µM (active). Consider `NC1=NCC2c3ccccc3Cc3ccccc3N12` (stereo not given), for which the “activity change, negative = viability loss” value was -21.4% (inactive). On to `NC(=O)c1ccc2nc(-c3ccc(C4(N)CCC4)cc3)c(-c3ccccc3)n2n1`, for which the Potency is 6.31 µM (active). Regarding `Nc1ccc2c(c1)CN1C(=O)c3ccccc3C1=N2`, the “activity change, negative = viability loss” value was -21% [at 20 µM] (inactive).

Regarding `NS(=O)(=O)Oc1ccc2c3c(c(=O)oc2c1)CCCCC3`, the “activity change, negative = viability loss” value was -1.46% (inactive). Same read-out and setting: the figure for `C[C@@H](c1ccc2nccn2c1)n1nnc2ncc(-c3cnn(C)c3)nc21` is -13.2% (inactive). As for `CCCOC(C(=O)OC1CCN(C)CC1)(c1ccccc1)c1ccccc1`, the Potency is 23.1 µM (active).

With `OCCN1CCN(CCCN2c3ccccc3C=Cc3ccccc32)CC1`, the “activity change, negative = viability loss” value was -28% (inactive). As for `O=C(CCCN1CCN(c2ccccn2)CC1)c1ccc(F)cc1`, the “activity change, negative = viability loss” value was 3.03% (inactive).

Take `CCOC(=O)N1CCC(Nc2ccc(Cl)cc2N)CC1`: the Potency was 16.4 µM (active). Regarding `CN1CCN(C2=Nc3cc(F)ccc3Cc3ccccc32)CC1`, the “activity change, negative = viability loss” value is -9.15% (inactive). Turning to `O=C(C1CCCCC1)N1CC(=O)N2CCCc3ccccc3C2C1` (stereo not given), the Potency is 29.1 µM (active).

For the molecule `CC(C)NC[C@@H](O)COc1cccc2ccccc12`, the “activity change, negative = viability loss” value was -7.01% (inactive).

Regarding `CC(=O)NCC(=O)N1[C@@H]2CC[C@H]1c1ccc(Nc3ncc(C(F)(F)F)c(NC4CCC4)n3)cc12`, the Potency was 4.47 µM (active).

As to `OCCOCCN1CCN(C(c2ccccc2)c2ccc(Cl)cc2)CC1` (stereo not given), the “activity change, negative = viability loss” value was -29.3% (inactive). Still for that read-out and setting: the figure for `CC(=O)N1CCC(Nc2cc(C(=O)NC[C@H](O)CN3CCc4ccccc4C3)ncn2)CC1` is -18% (inactive). For `CCN(CC)CCCN(c1ccccc1)C1Cc2ccccc2C1`, the Potency is 25.9 µM (active).

Turning to `c1ccc2occc2c1`, the “activity change, negative = viability loss” value is -22.6% [at 92.7 µM] (inactive). Still for that read-out and setting: the figure for `C[C@H]1CN(C2COC2)CCN1c1ccc(Nc2cc(-c3ccnc(N4CCn5c(cc6c5CC(C)(C)C6)C4=O)c3CO)cn(C)c2=O)nc1` is -1.69% (inactive); for `O=C1CC[C@H](N2Cc3c(OCc4ccc(CN5CCOCC5)cc4)cccc3C2=O)C(=O)N1` it is -9.45% (inactive); for `CCc1cc(Nc2nccc(-c3c(-c4ccc(OC)c(C(=O)Nc5c(F)cccc5F)c4)nc4ccccn34)n2)c(OC)cc1N1CCC(N2CCN(S(C)(=O)=O)CC2)CC1` it is -15.4% (inactive). Consider `Cn1cc(/C=C2\C(=O)Nc3cccnc32)c2ccccc21`, for which the “activity change, negative = viability loss” value is -21.5% (inactive). With `CN(C)CCOC(c1ccccc1)c1ccc(Br)cc1` (stereo not given), the Potency is 13 µM (active). With `COc1ccc([C@@H]2Sc3ccccc3NC(=O)[C@@H]2O)cc1`, the Potency is 23.1 µM (active).

Regarding `NC(=O)c1c(OCc2c(F)cc(Br)cc2F)nsc1NC(=O)NCCCCN1CCCC1`, the Potency was 22.4 µM (active). Regarding `COc1ccc(S(=O)(=O)NCc2ccc(C(=O)NCCc3ccc(Cl)cn3)cc2)cc1`, the “activity change, negative = viability loss” value is -20.4% (inactive). For `COc1ccc(/C=C/C(=O)c2ccc(OC)cc2OC)cc1`, the Potency is 9.2 µM (active).

For the molecule `CC(O)c1cc(C(=O)N[C@@H](C)Cn2ccc(-c3ccc(C#N)c(Cl)c3)n2)n[nH]1` (stereo not given in full), the “activity change, negative = viability loss” value is 0.758% (inactive).

As for `OCCOc1ccc(/C(=C(/CCCl)c2ccccc2)c2ccccc2)cc1`, the Potency is 25.1 µM (active). For `CN1C(=O)[C@@H](NC(=O)c2cc(Cc3ccccc3)on2)COc2ccccc21`, the “activity change, negative = viability loss” value is -6.6% (inactive). As for `CC(C)=CCC1C(=O)N(c2ccccc2)N(c2ccccc2)C1=O`, the Potency was 20.6 µM (active).
